This note sets out measurements from PubChem BioAssay (Tox21).

Assay [1] in a line: A CellTox Green Cytotoxicity Assay to monitor cytotoxicity in HEK293 cells - 32 hour (AID 1224881). Further: nearly all actives have a fitted effect of over 40% in size. Further: potency means the concentration at half of the fitted maximal effect. In a few lines:
(§1)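 Real-time, in one plate: 600 HEK293 cells/well with dead-cell DNA dye, pinned compound after 5 h, 37 C incubation over 40 h; viable cells give no appreciable fluorescence.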

Assay [2] is described as follows: A CellTox Green Cytotoxicity Assay to monitor cytotoxicity in HepG2 cells - 0 hour (AID 1224882). Further: nearly all actives have a fitted effect of over 35% in size. Further: potency means the concentration at half of the fitted maximal effect. In a few lines:
(§2)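 Cytotoxicity was tracked as dead-cell DNA fluorescence in HepG2 cells treated with test compounds at 37 C; each time-point value comes from one kinetic series spanning 0, 8, 16, 24, 32 and 40 h.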

Assay [3] in a line: A CellTox Green Cytotoxicity Assay to monitor cytotoxicity in HepG2 cells - 32 hour (AID 1224883). Further: nearly all actives have a fitted effect of over 50% in size. Further: potency means the concentration at half of the fitted maximal effect. In a few lines: as §2
Assay [4] in a line: A CellTox Green Cytotoxicity Assay to monitor cytotoxicity in HEK293 cells - 8 hour (AID 1224884). Further: nearly all actives have a fitted effect of over 35% in size. Further: potency means the concentration at half of the fitted maximal effect. The essentials:
as §1

Assay [5] is described as follows: qHTS RealTime-Glo MT Cell Viability Assay in HepG2 cells - 16 hour (AID 1224885). Further: nearly all actives have a fitted effect of over 50% in size. The essentials: (§3)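 Viability was tracked continuously by NanoLuc luminescence from prosubstrate reduced by living HepG2 cells, at successive time points over 40 h of compound exposure. Cells with reagent were preincubated 5 h at 37 °C before compound addition.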
For orientation: In qHTS, concentration-response curves come from the screen itself.

Assay [6] can be described thus: qHTS RealTime-Glo MT Cell Viability Assay in HEK293 cells - 24 hour (AID 1224886). Further: top concentration of the series differs between compounds; nearly all actives have a fitted effect of over 50% in size. In a few lines:
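Viability tracked continuously by luminescence as live cells reduce a prosubstrate for NanoLuc; HEK293 cells preincubated 5 h, compound-treated at 37 C, and read at 0, 8, 16, 24, 32 and 40 h.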

A short description of assay [7]: qHTS RealTime-Glo MT Cell Viability Assay in HEK293 cells - 8 hour (AID 1224887). Further: top concentration of the series differs between compounds; nearly all actives have a fitted effect of over 50% in size. The essentials:
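Kinetic, non-lysing viability readout. Seed HEK293 (600/well) with reagent, incubate 5 h at 37 C/5% CO2, pin 23 nL compound in DMSO, incubate at 37 C, read luminescence at 0, 8, 16, 24, 32, 40 h.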

Assay [8] in a line: A CellTox Green Cytotoxicity Assay to monitor cytotoxicity in HEK293 cells - 16 hour (AID 1224888). Further: nearly all actives have a fitted effect of over 35% in size. Further: potency means the concentration at half of the fitted maximal effect. The essentials: as §1
A short description of assay [9]: qHTS RealTime-Glo MT Cell Viability Assay in HepG2 cells - 0 hour (AID 1224889). Further: nearly all actives have a fitted effect of over 50% in size. The essentials:
as §3

The nature of assay [10]: A CellTox Green Cytotoxicity Assay to monitor cytotoxicity in HepG2 cells - 8 hour (AID 1224890). Further: nearly all actives have a fitted effect of over 45% in size. Further: potency means the concentration at half of the fitted maximal effect. In a few lines: as §2
Assay [11] in a line: qHTS assay to identify small molecule antagonists of the estrogen receptor alpha (ER-alpha) signaling pathway using the BG1 cell line in the presence of 0.1 nM 17-beta-estradiol - cell viability counter screen (AID 1259241). Further: nearly all actives have a fitted effect of over 40% in size. The essentials:
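Following 5 days in phenol red-free medium with charcoal-stripped serum, VM7Luc4E2 cells received test compounds alongside 0.1 nM 17beta-estradiol (final) at 37C for 22 hr. Live cells were then quantified via protease-substrate fluorescence.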

Assay [12] in a line: qHTS assay to identify small molecule antagonists of the androgen receptor (AR) signaling pathway using the MDA cell line in the presence of 0.5 nM R1881 - cell viability counter screen (AID 1259242). Further: nearly all actives have a fitted effect of over 45% in size. In a few lines: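 Cells seeded at 3,000/well and allowed 5 hr at 37C, 0% CO2 before compound transfer and R1881 (0.5 nM final) addition; 16 hr later, live-cell protease fluorescence indicated cytotoxicity.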

Assay [13] in a line: qHTS assay to identify small molecule agonists of the sonic hedgehog signaling (Shh) pathway - cell viability counter screen (AID 1259366). Further: nearly all actives have a fitted effect of over 50% in size. In a few lines:
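Compounds in DMSO were pin-transferred onto 3T3 Gli1-Luc cells that had settled 4hr; plates then stood 24hr at 37C and 5% CO2. One hour before the end, CellTiter-Fluor was added and fluorescence recorded.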

A short description of assay [14]: qHTS assay to identify small molecule antagonists of the sonic hedgehog signaling (Shh) pathway - cell viability counter screen (AID 1259367). Further: nearly all actives have a fitted effect of over 55% in size. In a few lines:
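Tox21 library chemicals were tested on a Gli1-Luc NIH/3T3 clone (2,000 cells/well) stimulated by conditioned medium; viability was quantified as fluorescence from CellTiter-Fluor reagent added at 23 hr.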

A short description of assay [15]: qHTS assay to identify small molecule agonists of the sonic hedgehog signaling (Shh) pathway (AID 1259368; calls by dose curve;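 further: NIH/3T3-derived 3T3Gli1-Luc cells carrying a stable Gli1-driven firefly luciferase reporter; series mostly up to about 92 µM; nearly all actives have a fitted effect of over 15% in size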). In a few lines: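 Following a 24 hr incubation with DMSO-dissolved compounds at 37 C, 5% CO2, Gli1-Luc NIH/3T3-derived cells received luciferase reagent for 30 min at room temperature prior to luminescence measurement.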
For assay [16], the target named is Androgen receptor (Homo sapiens) (UniProt P10275). The experiment in a line: qHTS assay to identify small molecule antagonists of the androgen receptor (AR) signaling pathway using the MDA cell line in the presence of 0.5 nM R1881 (AID 1259243). Further: nearly all actives have a fitted effect of over 50% in size. In a few lines: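 Luminescence from an AR/GR-responsive MMTV-luciferase construct in MDA-kb2 breast carcinoma cells, read 30 min after ONE-Glo, following 16 hr co-treatment with compounds and 0.5 nM R1881.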
Chain of Androgen receptor (Homo sapiens) (P10275 whole entry, looked up): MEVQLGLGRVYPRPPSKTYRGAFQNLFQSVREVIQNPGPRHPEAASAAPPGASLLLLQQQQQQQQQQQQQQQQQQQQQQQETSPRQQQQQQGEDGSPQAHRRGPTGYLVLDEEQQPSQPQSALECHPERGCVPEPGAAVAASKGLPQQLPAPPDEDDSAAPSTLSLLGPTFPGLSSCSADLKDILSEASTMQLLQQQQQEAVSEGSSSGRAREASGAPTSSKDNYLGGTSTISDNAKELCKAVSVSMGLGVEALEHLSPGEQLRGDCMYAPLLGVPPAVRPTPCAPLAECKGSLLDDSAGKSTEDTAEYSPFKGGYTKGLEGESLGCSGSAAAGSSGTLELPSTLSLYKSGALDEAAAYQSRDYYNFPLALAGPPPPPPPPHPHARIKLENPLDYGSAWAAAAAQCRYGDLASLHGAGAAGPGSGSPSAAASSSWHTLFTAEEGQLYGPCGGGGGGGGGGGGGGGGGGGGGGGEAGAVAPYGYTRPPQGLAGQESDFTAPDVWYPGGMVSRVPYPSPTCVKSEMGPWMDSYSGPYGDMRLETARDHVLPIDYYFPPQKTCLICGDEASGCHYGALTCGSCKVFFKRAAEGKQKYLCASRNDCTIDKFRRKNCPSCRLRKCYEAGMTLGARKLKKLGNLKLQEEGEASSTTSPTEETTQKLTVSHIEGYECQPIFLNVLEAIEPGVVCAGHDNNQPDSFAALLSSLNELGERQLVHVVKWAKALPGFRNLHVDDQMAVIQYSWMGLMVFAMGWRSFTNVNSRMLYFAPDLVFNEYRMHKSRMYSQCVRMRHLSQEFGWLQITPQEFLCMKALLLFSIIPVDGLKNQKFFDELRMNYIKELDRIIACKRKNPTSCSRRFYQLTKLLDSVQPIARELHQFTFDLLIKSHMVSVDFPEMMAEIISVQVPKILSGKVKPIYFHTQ

For assay [17], the target named is Estrogen receptor (Homo sapiens) (UniProt P03372). Put plainly: qHTS assay to identify small molecule antagonists of the estrogen receptor alpha (ER-alpha) signaling pathway using the BG1 cell line in the presence of 0.1 nM 17-beta-estradiol (AID 1259244). Further: nearly all actives have a fitted effect of over 50% in size. The essentials:
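Luciferase signal from VM7Luc4E2 ERE-reporter cells, co-dosed with test compound and 0.1 nM final 17beta-estradiol for 22 h, read with ONE-Glo.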

Assay [18] is described as follows: qHTS assay to identify small molecule HDAC inhibitors (AID 1259364).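 Further: wild-type HCT-116 cells with endogenous class I/II HDAC activity; top concentration of the series differs between compounds; nearly all actives have a fitted effect of over 45% in size.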 In a few lines: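 HCT-116 wt cells, 1,500/well, overnight attach. Compounds (DMSO) 2 h, 37 °C. HDAC-Glo I/II, 30 min RT. Luminescence.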
Assay [19] can be described thus: qHTS assay to identify small molecule HDAC inhibitors - cell viability counter screen (AID 1259365). In a few lines:
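HCT-116 wild-type, overnight attachment; 2hr drug exposure, 37C; CellTiter-Glo luminescent ATP readout after 30min RT.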

A short description of assay [20]: qHTS assay to identify small molecule phospholipidosis (PLD) inducers (AID 1259344; active means well fitted curve in the direction sought with a large enough effect; an effect the other way counts as inactive or inconclusive). The essentials: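 Image-based: LipidTOX Red pit count/intensity per well and per cell; HepG2, 24 h compound at 37 C, PFA fixation, Hoechst counterstain.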

Unmarked numbers belong to inactive results. Records with an inconclusive call do not appear. Active and inactive are the calls of the source. Unless noted, the call rests on the fitted dose curve; in most records, active means well fitted curve in the direction sought with a large enough effect in the repeat runs; inconclusive means weak or mixed curves; inactive means no such curve, though single readings can be large; an effect the other way counts as inactive or inconclusive.
On the % scale 0 is the no-effect control and ±100 the full control effect.

Chain of Estrogen receptor (Homo sapiens) (P03372 whole entry, looked up): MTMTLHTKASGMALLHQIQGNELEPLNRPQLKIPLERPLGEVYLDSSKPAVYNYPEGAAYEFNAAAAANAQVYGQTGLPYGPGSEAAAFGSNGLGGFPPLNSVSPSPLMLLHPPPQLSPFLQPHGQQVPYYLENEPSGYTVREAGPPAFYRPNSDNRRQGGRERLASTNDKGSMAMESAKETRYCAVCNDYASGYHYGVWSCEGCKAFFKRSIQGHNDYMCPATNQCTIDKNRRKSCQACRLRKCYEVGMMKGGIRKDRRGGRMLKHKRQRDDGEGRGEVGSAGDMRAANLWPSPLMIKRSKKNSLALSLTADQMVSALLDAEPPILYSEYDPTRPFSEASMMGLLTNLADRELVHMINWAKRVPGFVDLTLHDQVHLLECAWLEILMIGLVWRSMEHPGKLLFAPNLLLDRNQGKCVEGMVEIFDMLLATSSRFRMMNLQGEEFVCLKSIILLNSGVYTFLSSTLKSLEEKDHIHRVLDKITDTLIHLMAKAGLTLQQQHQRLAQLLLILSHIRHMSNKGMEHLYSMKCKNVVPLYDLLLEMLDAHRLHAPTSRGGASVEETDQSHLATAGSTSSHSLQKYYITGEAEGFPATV

For `[O-][Cl+3]([O-])([O-])O`, the Potency result in assay [1], in [2], in assay [3], in assay [4], in assay [5] and in assay [6] was “inactive” throughout. Moreover, the Potency entry in [7], in [8], in assay [9], in assay [10], in [11] and in assay [12] was “inactive” in each case. Moreover, the Potency result in assay [13], in assay [14] and in assay [15] was “inactive” each time.

As for `O=c1[nH]c2cc(Cl)ccc2n1C1CCNCC1`, the Potency entry in assay [1], in assay [2], in assay [3], in assay [4], in assay [5] and in [6] was “inactive” in each case. The Potency entry in assay [7], in assay [9], in [10], in assay [11], in [12] and in assay [16] was “inactive” each time. The Potency result in assay [17], in assay [18], in assay [19], in [14] and in assay [15] was “inactive” throughout.

`CC(=O)[O-].CC(=O)[O-].CC(=O)[O-].[Sb+3]`: the cytotoxicity increase in assay [1] is 3.11% [at 2.72 µM]; in assay [3] it was -22.1% [at 2.72 µM]; in assay [4], -0.782% [at 2.72 µM]; in assay [10], -8.87% [at 2.72 µM]. Further, in [2], the cytotoxicity is -11% [at 2.72 µM]. Besides, in assay [5], the activity change, negative = cytotoxic was -7.09% [at 2.72 µM]. Besides, the activity change, negative = cytotoxicity in assay [6] was 5.82% [at 2.72 µM]; in assay [7], -4.44% [at 2.72 µM]; in assay [11], -1.06% [at 3.27 µM]; in [19], -3.57% [at 3.27 µM]. The activity change was 0.422% [at 2.72 µM, hits give high values] in assay [8] and 0.122% [at 3.27 µM, hits give high values] in [15]. The values for the viability change, negative = cytotoxic in assay [12], in [13] and in assay [14] were 2.35% [at 3.26 µM], 5.24% [at 3.27 µM] and 4.31% [at 3.27 µM], respectively. Moreover, the activity change, negative = inhibition in assay [18] is 2.54% [at 3.27 µM].

`CNC(=O)CSP(=O)(OC)OC`: the Potency result in assay [1], in [2], in assay [3], in [4], in assay [5] and in assay [6] was “inactive” in each case. Moreover, the Potency result in assay [7], in assay [9], in assay [10], in assay [11], in assay [12] and in assay [17] was “inactive” in each case. The Potency result in [18], in [19], in [13], in assay [14] and in assay [15] was “inactive” each time.

In the case of `ClCBr`, the Potency entry in [1], in assay [2], in assay [3], in assay [4], in assay [5] and in assay [6] was “inactive” in each case. The Potency result in assay [7], in assay [8], in assay [9], in [10], in [11] and in assay [12] was “inactive” each time. Further, the Potency result in assay [17], in [19], in assay [13], in [14] and in [15] was “inactive” each time.

As to `Nc1nc(N)nc(Cl)n1`, the Potency result in [1], in [2], in assay [3], in assay [4], in assay [5] and in assay [6] was “inactive” each time. Also, the Potency result in assay [7], in assay [8], in [9], in assay [10], in [11] and in assay [12] was “inactive” each time. Moreover, the Potency entry in assay [17], in assay [19], in assay [14] and in assay [15] was “inactive” throughout.

With `O=Cc1ccccc1`, the Potency entry in assay [1], in assay [2], in assay [3], in assay [4], in [5] and in assay [6] was “inactive” throughout. For the same compound, the Potency entry in assay [7], in assay [8], in assay [9], in [10], in assay [11] and in assay [12] was “inactive” in each case. The Potency result in assay [18], in [19], in assay [13], in assay [14] and in [15] was “inactive” in each case. Further, the compound was classed as inactive in [20].

As to `Nc1nc(N)c(N)c(N)n1`, the Potency is 49.2 µM (active) in assay [1]; 49.2 µM (active) in [2]; 55.2 µM (active) in assay [3]; 49.2 µM (active) in assay [4]; 55.2 µM (active) in assay [8]; 49.2 µM (active) in [10]. Moreover, the Potency result in assay [5], in assay [6], in assay [7], in [9], in assay [11] and in [12] was “inactive” each time. Moreover, the Potency entry in assay [15] was “inactive”.
